Sampled rows, rich in hits. Any-hit rate of the full collection: about 2.2%.
Insulin prom up: MIN6 insulin promoter up-regulation | 0.3% of 190,000 active | AID 1625 | z-score at 5 µM | MIN6 insulin promoter-GFP reporter, high-content imaging; stronger effect = higher value;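 active = z-score above 3 at 5 µM with at least 500 cells counted in the well; inconclusive = wells under 500 cells, flagged as cytotoxic or low count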
Autophagy HCS: alters autophagy in cells; MEF GFP-LC3 puncta imaging; test concentration mostly 10 µM; calls only at 10 µM (by protocol); 0.98% of 190,000 active; AID 463193;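 active = percentage of spot-positive cells more than 3 SD above its plate mean, without a fluorescence outlier flag or 80% toxicity; inconclusive = no clear call, values can overlap the other calls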;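 also: spot-positive cell cutoff set from DMSO-treated cells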
p47phox inh: blocks human p47phox regulatory protein of NADPH oxidases; P14598; p47phox/p22phox peptide binding, fluorescence polarization, 2 h; inhibition, % at 24.7 µM; 0.53% of 220,000 active; AID 1274;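 active = inhibition above about 30%, limit read from the data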;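 also: 0% = p47phox with labelled peptide and 100% = labelled peptide alone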
Target sequence (P14598 whole entry, looked up): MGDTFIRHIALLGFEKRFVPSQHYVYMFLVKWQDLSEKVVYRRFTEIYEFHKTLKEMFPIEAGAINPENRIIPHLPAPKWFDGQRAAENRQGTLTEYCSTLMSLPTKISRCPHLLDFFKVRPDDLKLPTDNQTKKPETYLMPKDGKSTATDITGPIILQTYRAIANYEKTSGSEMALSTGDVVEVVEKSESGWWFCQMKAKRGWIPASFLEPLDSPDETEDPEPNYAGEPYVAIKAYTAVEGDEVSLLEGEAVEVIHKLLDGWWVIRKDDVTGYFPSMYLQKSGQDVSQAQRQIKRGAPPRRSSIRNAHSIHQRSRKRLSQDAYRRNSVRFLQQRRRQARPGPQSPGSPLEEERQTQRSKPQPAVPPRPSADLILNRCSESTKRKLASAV
Redox H2O2 prof: compounds producing H2O2 with reducing agent – biochemical, NIH compound library profiling, artefact control for MLSCN library redox annotation, primary screen; DTT-dependent redox cycling H2O2, phenol red/HRP absorbance; 100% = 100 µM peroxide control, 0% = buffer; 0.03% of 200,000 active; activation, % at 10 µM; AID 878;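 active = activation of at least 50% relative to the plate's high and low controls in the primary single-dose screen; inactive = activation below 50%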;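 also: compound incubated with DTT at 0.8 mM final as the reducing agent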
Arbovirus inh: blocks arbovirus infection; inhibition, % at 10 µM; 0.37% of 200,000 active; arbovirus infection cell-based antiviral screen; in the data active = inhibition above about 30%
HMGR II inh: blocks class II HMG-CoA reductase of Enterococcus faecalis; purified E. faecalis HMGR, NADPH absorbance 340 nm kinetic; inhibition, % at 10 µM; 0.41% of 190,000 active; AID 1066;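 active = inhibition above a set limit, the median over all tested compounds plus 3 SD, cut at about 9.5% in these data; inconclusive = no clear call, values can overlap the other calls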;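 also: enzyme runs in reverse so mevalonate oxidation gives rising NADPH absorbance; 0% = complete reaction with DMSO and 100% = background rate lacking mevalonate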
Active calls of the source: *; i = inactive; ? = inconclusive; / = no result shown; + = active, no number.

SMILES	Insulin prom up	Autophagy HCS	p47phox inh	Redox H2O2 prof	Arbovirus inh	HMGR II inh
CCC(C)(C)n1nnnc1C(c1cc2cc(C)cc(C)c2[nH]c1=O)N1CCCC1 (centres undefined)	-0.03	i	-13	-1	-6	2
CCOC(=O)C(NC(=O)Cc1ccccc1)(Nc1cc(C)on1)C(F)(F)F (centres undefined)	/	i	0	0	-1	12*
O=C(O)COc1ccccc1/C=N/NC(=O)CSc1nc2ccccc2n1Cc1ccc(Cl)cc1	/	/	-17	/	/	/
Cc1ccc(N2C(=O)c3n[nH]c(C)c3C2c2ccco2)cc1 (centres undefined)	0.08	i	46*	0	9	2
Oc1ccccc1N1CCN(C(=S)NCCc2ccccc2)CC1	0.07	i	47*	0	-2	3
O=C(Cn1cnc2ccccc2c1=O)c1ccccc1	/	i	-14	1	1	-7
Cc1ccccc1-n1nc(CSc2nc3ccccc3[nH]2)c(-c2ccccc2)c1N	-0.7	i	-4	0	40*	-7
Cc1ccc(NC(=O)CN2C(=O)NC(Cc3ccccc3)C2=O)c(Br)c1 (centres undefined)	-0.21	i	-1	-2	-7	10*
CCCCN(C)C(=S)Nc1ccsc1C(=O)OC	/	i	45*	0	4	-4
CCOc1cc(/C=N/NC(=O)c2cccnc2)cc(Br)c1OCC(N)=O	0.71	i	-8	0	2	-3
COc1ccc(-c2csc(C)n2)cc1	/	i	-12	1	-1	9.8*
CCOc1ccc(NC2=NCC(=O)N2Cc2cccs2)cc1	4.8*	i	-6	-3	10	2
CCN1/C(=C/c2ccc3cc(C)ccc3[n+]2CC)Sc2ccccc21	/	/	-48	1	-36	-7
O=C(NCCc1ccc(Cl)cc1)Nc1ccc(Cl)cc1	-0.04	/	-7	/	/	/
COc1cccc(OC)c1OCCNC(C)(C)C	-0.37	i	5	-8	4	-1
CCCCCCCCCCCCCCCCn1cc[n+](C)c1	?	+	102*	-2	-25	-6
O=C(Nc1sc2c(c1C(=O)O)CCCC2)c1cccs1	-0.29	i	-19	3	48*	-5
Cc1ccccc1N(CC(=O)N/N=C/c1cc(Br)c(C)o1)S(C)(=O)=O	/	i	-8	-1	11	-5
O=C(Nc1cc([N+](=O)[O-])ccc1F)C1CC1	0.93	i	-2	0	-6	-6
CCOc1ccc(OCCCCn2ccnc2)cc1	3.5*	i	-1	0	-8	0
Cc1c2c(n3c(nc4ccccc43)c1C#N)N(c1ccccc1)CC2	0.24	+	6	1	-1	-1
Cc1ccc(-n2sc3ccccc3c2=O)cc1	0.88	i	101*	0	-21	3
COc1ccc(C(=O)NCc2ccccn2)cc1	/	i	-6	-3	7	5
O=C(O)c1cccc(N/N=C/C2=C(Cl)c3cc(Cl)ccc3SC2)c1	0.61	i	1	-2	46*	-4
c1ccc(CC2CCN(C3=Nc4cccc5cccc3c45)CC2)cc1	/	+	-15	0	-32	-1
SMILES	Insulin prom up	Autophagy HCS	p47phox inh	Redox H2O2 prof	Arbovirus inh	HMGR II inh
COc1ccc(/C=C/C(=O)N2CCN(c3ccccn3)CC2)c2ccccc12	-0.15	i	-11	0	-15	0
Cc1cc(C)cc(NC(=O)CCn2cnc3cc(C)c(C)cc32)c1	-1.2	i	3	-1	-3	-2
Cc1nnc(NC(=O)c2cccc(S(=O)(=O)N3CCOCC3)c2)s1	/	i	-6	0	11	4
O=C(COc1ccc(S(=O)(=O)N2CCOCC2)cc1)Nc1ccc(Cl)c(C(F)(F)F)c1	-0.6	i	-16	0	-5	-10
CCOC(=O)c1c(CSCc2ccccc2)oc2ccc(O)c(CN(C)C)c12	/	/	-1	/	/	/
COC(=O)c1c(NC(=O)COC(=O)[C@@H](NS(=O)(=O)c2cccc(Cl)c2)C(C)C)sc2c1CCC2	-0.78	+	-26	-1	7	-4
C/C(=N\NC(=O)c1c(Cl)c(C)nn1C)c1ccc(NC(=O)c2ccncc2)cc1	-0.23	i	-14	-1	41*	-8

Source: PubChem (several laboratories)
